Bioassay records deposited in PubChem by National Center for Advancing Translational Sciences (NCATS).
Shown are actives, neighbours in structure and some others; about 2.4% of the full set was active somewhere.
D2 PAM-1 – D2 dopamine receptor (human) potentiation. P14416. HEK293 T-REx D2, calcium flux, EC20 dopamine potentiation. potentiation, % at 10 µM. 340,000 tested, 0.34% active. AID 485347;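 active = potentiation over 3 SD above the plate norm, cut at about 30% in these data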; note: 0% is about no effect
Target sequence (P14416 whole entry, looked up): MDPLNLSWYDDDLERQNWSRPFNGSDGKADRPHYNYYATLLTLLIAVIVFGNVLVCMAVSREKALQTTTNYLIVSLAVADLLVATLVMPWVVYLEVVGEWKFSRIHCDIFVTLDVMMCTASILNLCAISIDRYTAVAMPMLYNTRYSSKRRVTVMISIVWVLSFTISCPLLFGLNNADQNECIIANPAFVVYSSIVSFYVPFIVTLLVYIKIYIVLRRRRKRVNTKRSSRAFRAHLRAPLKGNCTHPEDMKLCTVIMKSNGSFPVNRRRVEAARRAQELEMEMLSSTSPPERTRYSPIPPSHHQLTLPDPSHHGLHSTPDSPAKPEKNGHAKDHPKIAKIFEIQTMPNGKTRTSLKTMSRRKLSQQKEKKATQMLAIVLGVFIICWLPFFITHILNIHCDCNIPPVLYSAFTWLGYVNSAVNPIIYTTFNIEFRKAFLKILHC
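Calcium flux readout, no-wash dye, 1 read/s. Inducible HEK293 Trex D2 line, overnight 30 C. Compound alone 180 s (agonist flags), then EC20 dopamine, another 180 s to score potentiation.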
D2 antag – antagonizes the human D2 dopamine receptor; P14416; HEK293 TREx D2 cells, calcium flux, dopamine EC80; inhibition, % at 10 µM; 340,000 tested, 2% active; in the data active = inhibition above about 30%; inactive = below that, where a call was filed; note: 0% is about no effect
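Overnight-induced (tetracycline, 30 C) HEK293 T-REx cells carrying force-coupled D2 receive a no-wash calcium dye, then compound, then EC80 dopamine at 180 s; signals are read kinetically throughout.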
D2 ag-1 – human D2 receptor agonism in beta-arrestin assay | 360,000 tested, 0.084% active | DiscoveRx PathHunter D2 beta-arrestin, luminescence, 90 min; 100% = 57 uM dopamine signal | activation, % (concentration not given with the values) | P14416; in the data active = activation above about 40%; inconclusive = between about 15% and that limit
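Agonist mode: compounds alone added to overnight-plated D2 PathHunter cells for 90 min at 37 C, with 57 uM final dopamine (EC100) defining full response. Beta-arrestin recruitment detected by chemiluminescent reagent, read after 1 h at ambient temperature.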
D2 ag-2 – activates the human D2 dopamine receptor; P14416; HEK293 T-REx D2 cells, calcium flux agonist mode; activation, % at 2 µM; 340,000 tested, 0.53% active; AID 485358;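 active = activation over 3 SD above normal in the single-dose calcium agonist read, cut at about 30% in these data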; note: 0% is about no effect
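In this primary screen, compounds producing a positive calcium signal within 180 s of addition to tetracycline-induced, force-coupled HEK293 Trex D2 cells are flagged; cells are dye-loaded with a no-wash calcium kit beforehand.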
D2 PAM-2 – positive allosteric modulators of human D2 dopamine receptor | 360,000 tested, 0.23% active | potentiation, % (test concentration not listed) | DiscoveRx D2 beta-arrestin cells, luminescence, 90 min; 100% = 57 uM dopamine signal | P14416; in the data active = potentiation above about 50%; inconclusive = mostly about 30% to 49%
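D2 cells co-treated with compound plus 50 nM dopamine (EC20) for 90 min at 37 deg C to detect potentiation. Beta-arrestin recruitment was read as enzyme-fragment luminescence after 1 h at ambient temperature. Full response was set by 57 uM dopamine.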
The depositor's hits bear a star; u = inconclusive; x = not tested or not shown.

SMILES	D2 PAM-1	D2 antag	D2 ag-1	D2 ag-2	D2 PAM-2
CC(C)[C@H](NC(=O)N1CCn2c1nc1ccccc12)C(=O)N[C@H](C(=O)O)c1ccccc1	9	58*	-4	-6	-25
Cn1nccc1C(=O)NC1CCN(Cc2ccccc2)CC1	-19	55*	3	0	-25
COc1ccccc1CNC(=O)COc1ccc(S(=O)(=O)N2CCCC2)cc1	-6	2	0	-1	-2
CCc1ccc(N=c2c([N+](=O)[O-])nn(-c3ccc4c(c3)OCCO4)n2O)cc1	2	18	11	-1	u
Cc1ccc(NC(=O)c2nnn(-c3ccc4c(c3)OCCO4)c2N)cc1	-14	60*	1	1	3
CCc1nc2nc(C)c(NS(=O)(=O)c3cccs3)c(=O)n2[nH]1	51*	0	-4	-2	-8
Cc1cc(C)c(NC(=O)C(=O)NCC(c2cccnc2)N2CCN(Cc3ccccc3)CC2)c(C)c1 (stereo unspecified)	-6	x	x	2	x
O=C(Cc1ccccc1)c1c[nH]c(C(=O)O)c1	-1	8	-5	0	-2
CCOc1ccc(CNC(=O)CSc2nnc(C)c3c(C)n(-c4ccccc4)nc23)cc1	1	x	x	0	x
CCC(=O)Nc1ccccc1Nc1cc(C#N)c(C#N)cc1[N+](=O)[O-]	-3	8	10	-1	74*
O=C(NNC1=Nc2ccccc2SC1)c1cccc([N+](=O)[O-])c1	-25	71*	-3	0	-14
COc1cc(C(=O)NCC(=O)N/N=C/c2ccc(-c3cccc([N+](=O)[O-])c3)o2)cc(OC)c1OC	-24	50*	-6	-1	-12
O=C(CSc1nc(-c2ccc(F)cc2)[nH]c1-c1ccccc1)Nc1ccccc1	2	x	x	8	x
O=C(c1ccccc1)N1CCN(CC(O)COc2ccc(Br)cc2)CC1 (stereo unspecified)	-9	0	0	-5	-47
O=C(NCC1CC1)c1ccc(-c2cn[nH]c2)c2ccoc12	x	x	-2	x	1
COc1ccc(S(=O)(=O)N2CCN(C(=O)[C@@H]3CCC(=O)N3C3OC(=O)c4ccccc43)CC2)cc1 (stereo partly specified)	-4	52*	-2	0	-3
Cc1cc(C)c(CN2CCC(n3nccc3NC(=O)c3ccccc3Cl)CC2)cc1C	-19	-8	-6	3	-46
Clc1ccc2c(c1)C(N1CCNCC1)Cc1ccccc1S2 (stereo unspecified)	-28	99*	-3	1	-38
CCOC(=O)N1CCC(NC(=O)c2ccc(CS(=O)c3ccc(Cl)cc3)o2)CC1 (stereo unspecified)	0	8	0	1	1
COc1ccc(/C=C2\SC(c3ccc(C)cc3)=NC2=O)cc1OC	1	5	-7	7	-11
Cc1ccc2occ(-c3cc(-c4ccc(Cl)cc4)nc4c3COc3ccccc3-4)c(=O)c2c1	-3	x	x	x	x
N/C(=N\N=C/c1ccc(Br)cc1)N/N=C\c1ccc(Br)cc1	-3	1	-2	0	-14
COc1ccc(-n2c(C)cc(C(=O)Cn3nc(C(=O)O)c4ccccc4c3=O)c2C)cc1	-4	-4	3	0	-4
CC1CN(C(=O)CCC(=O)N2CCN(c3cccc(C(F)(F)F)c3)CC2)c2ccccc2O1 (stereo unspecified)	30*	41*	1	0	-14
Cc1ccc(NC(=O)C(CC(C)C)N2Cc3ccccc3C2=O)cc1F (stereo unspecified)	8	x	x	-1	x
SMILES	D2 PAM-1	D2 antag	D2 ag-1	D2 ag-2	D2 PAM-2
CC(=NNC(=S)N1CC2CCC(CC2)C1)c1cnccn1	x	x	u	x	97*
CC(C)(Oc1ccc(Cl)cc1)C(=O)N1CCN(c2ccccn2)CC1	2	43*	-3	-1	-20
C/C(=N\NC(=O)c1cc2ccccc2cc1O)c1ccc2c(c1)OCO2	-3	33*	-6	1	13
O=C(Nc1ncccn1)c1cc([N+](=O)[O-])cc([N+](=O)[O-])c1	-3	-8	5	1	54*
CCOCCCNC(=O)c1cc(C)nn1-c1ccccc1	6	36*	-6	1	-5
CC1CCN(CCc2nc3cc(NS(=O)(=O)c4ccccc4)ccc3n2C)CC1	-22	30*	-5	1	-47
O=C(NCCN1CCOCC1)c1cc2sccc2n1Cc1ccc(F)cc1	-26	38*	-2	0	-16
OCCN1CCN(CC/C=C2/c3ccccc3CSc3ccccc32)CC1	x	x	-7	x	-15
O=C(Nc1ccc(F)c(Cl)c1)N1CCC(CN2CCOCC2)CC1	-9	x	x	x	x
COc1ccccc1CN1CCN(C2CCN(C(=O)NC(C)C)CC2)C(=O)C1=O	3	x	x	2	x
COc1ccc(C(=O)C[n+]2cccc(C)c2C)cc1[N+](=O)[O-]	-35	59*	-5	0	-4
COCCCNC(=O)CCCn1c(=O)c2cccn2c2cccnc21	x	x	x	1	x
COc1ccccc1/C=C/CN1CCC(n2nccc2NC(=O)CCc2ccccc2)CC1	0	35*	-6	0	-13
O=S(=O)(Nc1cccc(S(=O)(=O)N2CCOCC2)c1)c1cccs1	-11	10	-2	32*	-4
COc1ccc(CN2CCC(Cc3ccccc3)CC2)cc1OC	-17	19	-6	0	-28
CCC(=O)c1ccccc1OCCCN1CCC(Cc2ccccc2)CC1	-34	97*	1	0	-11
C[C@@H]1CN([C@@H](C)CO)C(=O)c2cc(NC(=O)c3ccccc3)ccc2O[C@@H](C)CCCCO[C@@H]1CN(C)Cc1ccc(C(F)(F)F)cc1	x	x	-4	x	-5
COc1ccc(NC(=O)N2CCCCCC2)c(OC)c1	-2	-7	-1	0	-13
COc1ccc(-n2c(CCC(=O)O)ccc2-c2ccc(F)cc2)c(OC)c1	32*	7	1	0	-10
COc1ccc(C(=O)NCc2ccccc2CN2CCCC2)cc1S(=O)(=O)N1CCOCC1	-23	45*	-7	0	-17
CNc1nc2c3ccccc3n(C(C)=O)c2s1	-13	6	-1	0	-12
CCN(CC(=O)NCc1ccc(Cl)cc1)C(=O)COc1cccc(C(F)(F)F)c1	4	-17	-4	0	-12
COc1cccc2[nH]c(C(=O)NCc3ccccc3)cc12	-28	42*	-2	-2	-13
COc1ccc(OC)c(NC(=O)Nc2nc(C(N)C(C)C)cs2)c1 (stereo unspecified)	x	x	2	x	-13
COc1ccc2nc(N(CCN(C)C)C(=O)/C=C/c3cccs3)sc2c1	-8	1	-1	0	-19
CCCCOc1cccc(C(=O)Nc2cc(NC(=O)c3ccco3)ccc2OC)c1	-2	x	x	0	x
CC1(C(=O)NS(=O)(=O)c2cccc(Cl)c2)CCN1C(=O)C1(c2ccccc2)CC1 (stereo unspecified)	x	x	3	x	-2
COc1ccccc1-c1ccc(/C=C2/C=C(CC(C)C)OC2=O)o1	8	33*	-4	3	-9
C/C(CCc1ccccc1)=N\NC(=S)NCCc1ccccc1	31*	-7	3	-1	-6
